Rows were chosen to be rich in hits. Some 2.7% of all compounds tested hit in one or more screens of this group.
FBPA coupling cs = counter-screen for Giardia aldolase inhibitors: coupling enzyme system; 0.67% of 290,000 active; AID 2472; coupling enzyme system counterscreen, AmpLite Red fluorescence; activity change, negative = inhibition, % at 58.2 µM, hits read low; in the data active means activity change below about -30%
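Fluorescence at 525 nm excitation and 598 nm emission measured inhibition of the coupled detection system without aldolase. Compounds (at 57.5 uM final) were preincubated 10 min at room temperature with coupling enzyme reagent before a 20 min substrate/AmpLite Red step.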
Tau fibril ThT = blocks human tau fibril formation measured by thioflavin T | P10636 | recombinant tau K18 P301L, heparin-induced fibrillization, ThT fluorescence | Potency, µM (doses to about 57.4 µM), without a hit: at the highest dose activity, negative = inhibition, hits mostly inhibitors | 2.1% of 270,000 active | AID 1460; further: potency means the concentration at half of the fitted maximal effect; nearly all actives have a fitted effect of over 55% in size
Target sequence (P10636 561-689 P618L limits assumed): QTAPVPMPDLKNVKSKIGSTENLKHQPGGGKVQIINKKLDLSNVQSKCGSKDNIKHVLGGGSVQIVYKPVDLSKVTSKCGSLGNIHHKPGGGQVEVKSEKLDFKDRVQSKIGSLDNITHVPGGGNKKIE
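Heparin-induced (20 uM) aggregation of recombinant human K18 P301L tau, 15 uM unlabeled with 0.24 uM labeled, pH 7 acetate buffer, 6 hr at 37 C with compound. Fibrils quantified by 30 uM ThT fluorescence after 1 hr ambient incubation.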
Tau fluor cs = counter-screen for tau fibril formation inhibitors. tau K18 P301L Alexa594 fluorescence, heparin fibrillization. Potency, µM (doses to about 57.7 µM), for inactives: at the top dose activity change, negative = decrease. 0.93% of 280,000 active. AID 1463; further: potency means the concentration at half of the fitted maximal effect; nearly all actives have a fitted effect of over 55% in size
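Human tau K18 P301L (15 uM unlabeled, 0.24 uM Alexa 594-labeled) in 100 mM sodium acetate pH 7 with 20 uM heparin, 6 hr at 37 C. ThT 30 uM added, 1 hr ambient; Alexa 594 FP and total fluorescence read at 555/632 nm.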
Tau FP inhib = blocks human tau fibril formation measured by polarization; 0.39% of 280,000 active; Potency, µM (highest dose often 57.7 µM), for inactives: top-dose activity, negative = inhibition, most hits filed as inhibitors; K18 P301L tau heparin fibrillization, Alexa594 FP, 6 h; P10636; further: potency means the concentration at half of the fitted maximal effect; nearly all actives have a fitted effect of over 55% in size
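Human tau K18 […] P301L fragment, 15 uM unlabeled plus 0.24 uM Alexa 594-labeled tau (final), with compound and 20 uM heparin in 100 mM sodium acetate pH 7; 6 hr at 37 C, then Alexa 594 FP read.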
* = called active by the depositor; ? = inconclusive; / = no result shown; [ ] = another dose, or the depositor's remark. Unless noted, the call rests on the fitted dose curve; in most records, active means well fitted curve in the direction sought with a large enough effect; inconclusive means small, poorly fitted or top-dose-only effect, or another doubt; inactive means no such curve, though single readings can be large; an effect the other way counts as inactive or inconclusive. On the % scale 0 is the no-effect control and ±100 the full control effect.

SMILES	FBPA coupling cs	Tau fibril ThT	Tau fluor cs	Tau FP inhib
CCC1(CC)Cc2ccccc2C2=C(C(=O)N3CCCCC3)C(=O)C(=O)N21	-34.4*	1.9%	6.7%	3.2%
CC(C)CCNC(=O)CN1C(=O)c2cccnc2Oc2ccccc21	/	0.1%	-5.8%	-8.0%
COc1ccc(CCn2c(O)cc3nn(-c4nc5ccccc5s4)c(=O)c-3c2C)cc1	-7.6	17.8µM*	?	-5.6%
c1ccc(C[n+]2csc3ccccc32)cc1	-4.0	?	-21.1%	-13.6%
CCOC(=O)c1c(N)sc2c(OCC)c(Br)ccc12	-4.0	?	25.1µM*[quencher]	-1.4%
CN(C)c1ccc(/C=N/NC(=O)c2ccc(NC(=O)c3ccccc3)cc2)cc1	-0.2	1.58µM*	?	3.4%
O=c1c(-c2ccc(Cl)cc2)nc2cnc(Nc3ccccc3)nc2n1C[C@H]1CCCO1	6.4	/	/	/
NC(C(=O)O)c1ccc(P(=O)(O)O)cc1 (stereo not drawn)	/	3.3%	-0.5%	-2.8%
COc1cccc(NC(=O)CSc2nc(O)c(C/C=C/c3ccccc3)c(=O)[nH]2)c1	/	?	-23.6%	-11.2%
Cc1cccn2c(=O)c3cc(C(N)=S)c(=N)n(CCCOC(C)C)c3nc12	-3.3	?	-7.5%	-5.8%
CCOC(=O)c1c(-c2ccccc2)csc1NC(=O)c1cc(-c2cccc(OC)c2)on1	/	31.6µM*	-17.4%	?
CN1CCN(C2(CNC(=O)c3ccc([N+](=O)[O-])cc3)CCCCC2)CC1	/	-9.6%	-8.8%	6.8%
COCCNC(=O)CSc1nc2ccc(N3CCOCC3)cc2c(=O)n1Cc1ccc(OC)cc1	-38.9*	?	?	-10.6%
O=C1c2ccccc2-c2onc3ccc(NCCCn4ccnc4)c1c23	-16.9	11.2µM*	?	20µM*
O=C(OCn1ncc(Cl)c(Cl)c1=O)c1ccc(C(F)(F)F)cc1	-1.5	31.6µM*	-12.2%	-13.2%
COc1ccc(C)cc1NS(=O)(=O)c1cc2c3c(c1)CC(=O)N3CCC2	/	-2.5%	-8.6%	-3.6%
Cc1cccc(C)c1N/C=C/c1onc(C)c1[N+](=O)[O-]	2.6	3.8%	0.8%	-0.2%
Cn1cccc1-c1nc2ccccc2[nH]1	-2.7	-11.7%	-13.0%	-3.9%
Cc1sc2c(c1C)c(=O)n(-c1cccc(C(F)(F)F)c1)c(=O)n2Cc1ccccc1C#N	/	11.8%	5.0%	-9.4%
COc1ccc(S(=O)(=O)N2Cc3ccccc3CC2C(=O)Nc2cc(Cl)ccc2Cl)cc1 (stereo not drawn)	/	9.4%	-25.7%	?
Cc1ccc(Nc2nc(-c3c(C)nc4ncccn34)cs2)cc1	-0.1	14.1µM*	?	-5.2%
COc1ccc(Nc2c([N+](=O)[O-])ccc3c2=NC2(CCCCC2)N=3)cc1	-33.9*	15.8µM*	?	?
COC(=O)c1ccccc1S(=O)(=O)N1CCc2nc(COc3ccccc3)c3c(c2C1)CO[C@@H](C)C3	-2.9	-20.8%[11.5 µM]	-9.1%[11.6 µM]	-18.0%[11.6 µM]
CCCn1c(=O)c2sccc2n2c(CCCC(=O)N3CCN(c4ccccc4OC)CC3)nnc12	/	-1.4%	-7.8%	2.9%
Cc1cc(=O)cc2oc3cc(N)c(-c4c(C)cc(O)cc4O)c(C)c3nc1-2	-30.4*	14.1µM*	?	22.4µM*
SMILES	FBPA coupling cs	Tau fibril ThT	Tau fluor cs	Tau FP inhib
CCOC(=O)c1c(C)[nH]c(N=Nc2cc(C(=O)O)cc(C(=O)O)c2)c1C	17.0	?	-4.9%	-0.9%
CC(=O)Nc1ccc(OC(=O)c2ccc(Br)c([N+](=O)[O-])c2)cc1	4.1	25.1µM*	?	?
COc1ccc(N2C(S)=C(C#N)C(=O)NC2c2ccc(OC)c(OC)c2)cc1 (stereo not drawn)	5.6	28.2µM*	-25.1%	?
Cc1cccc(OCC(=O)N/N=C/c2ccc(N(C)C)cc2)c1	1.7	3.55µM*	-28.5%	6.7%
O=c1nc2s/c(=C\c3ccc(-c4ccccc4[N+](=O)[O-])o3)c(=O)n2nc1-c1ccccc1	-49.7*	7.08µM*	?	?
CN(C)c1ccc(/C=C/C(=O)c2ccccc2O)cc1	-1.2	3.98µM*	?	?
COc1ccc(C(=O)/C=C/c2ccc(N3CCCCC3)c([N+](=O)[O-])c2)cc1	-2.1	7.94µM*	?	11.6%
O=C(COC(=O)CCc1c[nH]c2ccccc12)NC(c1ccccc1)c1ccccc1	-2.2	-9.2%	14.1µM*[quencher]	?
O=C1/C(=C/Nc2ccc3c(c2)OCO3)CCc2ccccc21	-40.0*	1.58µM*	7.94µM*[quencher]	?
Cc1cn2c(=O)cc(COC(=O)c3ccc(NC(=O)c4ccc(F)cc4)cc3)nc2s1	/	0.0%	-3.0%	-16.8%
CC(/C=C1\SC(=S)N(CCCC(=O)Nc2ccc(C(=O)O)c(O)c2)C1=O)=C\c1ccccc1	4.6	5.01µM*	?	-8.6%
Cc1cccc(C(=O)Nc2cccc(OC(=O)c3cccc(C)c3)c2)c1	2.0	-11.5%	?	?
COc1ccc(N)c2c1C(=O)c1ccccc1C2=O	-3.5	15.8µM*	-25.0%	?
Brc1ccc(-c2csc(N3CCc4ccccc4C3)n2)cc1	-6.1	?	-25.2%	6.5%
O=C(CCCN1C(=O)/C(=C\c2ccccc2)SC1=S)Nc1ccc(O)cc1	2.1	?	14.1µM*[quencher]	14.1%
Cc1ccc(N/C=C/c2onc(C)c2[N+](=O)[O-])cc1	0.1	0.631µM*	-24.2%	6.3%
COc1cccc(C2=C(C(C)=O)Sc3nncn3N2C(C)=O)c1	/	?	-15.2%	?
COc1ccc(CN2C(=O)/C(=C/c3ccc(-c4ccc(Cl)c(C(=O)O)c4)o3)SC2=S)cc1	2.2	?	-4.3%	-4.2%
Cc1ccc(NS(=O)(=O)c2cccs2)nc1	-3.1	/	/	/
Cc1ccc(SCCC(=O)N/N=C/c2cccnc2)cc1	-31.5*	-3.7%	-2.7%	2.9%
Cc1cc(C=C2C(=O)c3ccccc3C2=O)c(C)n1-c1ccccc1	-16.9	?	-26.6%	5.6%
O=c1c(C/C=C/c2ccccc2)c(O)ccn1CCc1c[nH]c2ccccc12	-0.3	-16.1%	17.8µM*[quencher]	-4.7%
CC(=O)c1cccc(NC(=O)Nc2cnn(Cc3ccc(Cl)cc3Cl)c2)c1	-0.9	-10.1%	8.91µM*[quencher]	?
CCOc1ccc(NCC(=O)Nc2ccc(Cl)cc2C)cc1	-3.9	?	-20.6%	-4.0%
O=C(CSC1=Nc2ccccc2C2=NC(Cc3ccccc3)C(=O)N12)Nc1ccccc1C(F)(F)F (stereo not drawn)	/	-17.0%	-17.0%	-0.6%
COc1ccc(NC(=O)CCCn2nc(C)c3sc4ccccc4c3c2=O)cc1	/	-11.9%	-12.4%	-3.7%
COC(=O)c1ccccc1NC(=O)c1cc2c(s1)-c1ccccc1OC2	/	?	-23.4%	-17.1%
FC(F)(F)c1cnc(Sc2nc3nccc(-c4ccc(Cl)cc4)n3n2)c(Cl)c1	-55.4*	1.0%	-11.4%	-0.6%
Cc1cc(=O)n(CC(C)C)c(O)c1C#N	-32.8*	?	-13.1%	-13.5%
CCO/C=C1\C(=O)N(c2ccccc2)C(=O)c2ccccc21	0.2	-7.9%	-2.6%	-3.0%

Compound activity: PubChem, National Center for Advancing Translational Sciences (NCATS)
